Measurements from PubChem BioAssay (Tox21).
Results filed as inconclusive are left out. A number with no mark means an inactive call. Activity calls are given as the source filed them. The call rests on the fitted dose curve; in most records, active means well fitted cell-killing curve with a large enough effect in the repeat runs; inconclusive means weak or mixed curves, or effect the other way; inactive means flat fitted curve, though single readings scatter.

Assay: cAMP Responsive Elements (CRE) small molecule antagonists, cell-based qHTS assay: qHTS cell viability counter screen (AID 2060913); further: nearly all actives have a fitted effect of over 40% in size
Conditions: CRE-bla HEK293T viability, CellTiter-Glo luminescence, 5 h; series mostly up to 92.4 µM; viability change, negative = cytotoxic: at the top concentration
Text: U.S. Tox21 Program National Center for Advancing Translational Sciences [NCATS] Division of Preclinical Innovation [DPI] U.S. Environmental Protection Agency [EPA] National Institutes of Environmental Health Sciences [NIEHS] National Toxicology Program [NTP] U.S. Food and Drug Administration [FDA] Tox21 Assay Overview: CREB (cyclic-AMP Responsive Element Binding Protein) is a cellular transcription factor. It binds to certain DNA sequences called cAMP Responsive Elements (CRE) and regulates the transcription of the genes. […] This cell line can be used to find agonists/antagonists of the cyclic AMP signaling pathway. The activation of the report gene under culture conditions can be detected by fluorescence intensity. This cell line has been used to screen the Tox21 10K compound library to identify agonists that induce oxidative stress. The cytotoxicity of the Tox21 compound library against the CRE-bla cell line was tested in parallel by measuring the cell viability using CellTiter-Glo assay (Promega, Madison, WI) in the same wells.
Tox21 Assay Protocol Summary: CRE-bla Hek 293T cells were suspended in assay medium (DMEM containing 10% dialyzed FBS, 0.1 mM NEAA, 1 mM sodium pyruvate and 25 mM HEPES) and dispensed at 2,000 cells/4 uL /well into 1536-well black wall/clear bottom plates using a Multidrop Combi (ThermoFisher Scientific, Waltham, MA) dispenser. After the assay plates were incubated at 37 C/5% CO2 for 18 hrs, 23 nL of compounds dissolved in DMSO, positive controls or DMSO only was transferred to the assay plate by a pintool workstation (Kalypsys, San Diego, CA), followed by addition of 1 uL of 1.25uM NKH477 (0.25 uM as final concentration) in assay medium using a Flying Reagent Dispenser (Aurora Discovery, San Diego, CA). The plates were incubated at 37 C and 5% CO2 for 3 hrs. Then 1 uL of LiveBLAzer B/G FRET substrate (Invitrogen, Carlsbad, CA) was added to each well using Bioraptr Flying Reagent Dispenser (FRD, Aurora Discovery, San Diego, CA). The plates were incubated at room temperature for 2 h, then fluorescence intensities were measured using an Envision plate reader (PerkinElmer, Shelton, CT) at Excitation 405nm, Emission 460nm and 530nm. The % activity was determined from the ratio of 460nm/530nm. For cell viability readout that measures cytotoxicity, 4 uL /well of CellTiter-Glo reagent was added into the assay plates using Bioraptr FRD. After 30 min incubation at room temperature, the luminescence intensity in the assay plates was measured using a ViewLux (PerkinElmer, Shelton, CT) plate reader.
On the % scale 0 is the no-effect control and ±100 the full control effect; potency means the concentration at half of the fitted maximal effect.

SMILES	Potency	viability change, negative = cytotoxic
O=P(O)(O)O	inactive	
Cc1cc(O)ccc1O		17%
NC(N)=NCCC[C@H](N)C(=O)O		-0.587% [at 8.39 µM]
CCCCCCCCCC	inactive	
CCCN1CCCC[C@H]1C(=O)Nc1c(C)cccc1C		2.77% [at 42.5 µM]
CCCOCCOCCOCCO		4.69%
CCCCC1CCC(O)CC1 (stereo not given)		2.51%
FC(F)OC(Cl)C(F)(F)F (stereo not given)		-0.883%
C=CCOC(=O)CCCCCC		0.127%
CCN1CCOCC1		-5.95%
O=S(=O)(O)c1ccc2c(N=Nc3ccc(S(=O)(=O)O)c4ccccc34)c(O)c(S(=O)(=O)O)cc2c1		7.11% [at 8.39 µM]
COc1ccc(S(=O)(=O)N2c3ccc(Cl)cc3[C@@](O)(c3ccccc3Cl)[C@H]2C(=O)N2CCC[C@@H]2C(N)=O)cc1OC		6.15% [at 42.5 µM]
COCC(=O)Nc1c(I)c(C(=O)NCC(O)CO)c(I)c(C(=O)N(C)CC(O)CO)c1I (stereo not given)		-0.0206% [at 42.5 µM]
COc1ccc(-c2cc(C(F)F)nn2-c2ccc(S(N)(=O)=O)cc2)cc1F		0.2% [at 42.5 µM]
CN(C)CCC(c1ccc(Cl)cc1)c1ccccn1 (stereo not given)	inactive	
CS(=O)(=O)CCNCc1ccc(-c2ccc3ncnc(Nc4ccc(OCc5cccc(F)c5)c(Cl)c4)c3c2)o1		-5.49% [at 42.5 µM]
O=C(O)c1snc(Cl)c1Cl		-0.495%
NC(CCC(=O)O)C(=O)O (stereo not given)		-5.94%
N#CSCC(=O)O		0.371% [at 42.5 µM]
CS(=O)(=O)OCCCCOS(C)(=O)=O	inactive	

SMILES	Potency	viability change, negative = cytotoxic
CC(=O)OCC=C(C)C		-0.198% [at 42.5 µM]
COc1cc(-c2nc(NC(=O)c3cc4cc(C)cc(C)c4n3CC(=O)O)sc2CCC2CCCCC2)c(OC)cc1Cl	25 µM (active)	
CC[C@H]1OC(=O)[C@H](C)[C@@H](O[C@H]2C[C@@](C)(OC)[C@@H](O)[C@H](C)O2)[C@H](C)[C@@H](O[C@@H]2O[C@H](C)C[C@H](N(C)C)[C@H]2O)[C@](C)(OC)C[C@@H](C)C(=O)[C@H](C)[C@@H](O)[C@]1(C)O		-22.1%
CCC(C)O (stereo not given)		0.28%
O=C(C(=O)c1ccc(Br)cc1)c1ccc(Br)cc1		-3.96% [at 18.9 µM]
C/C(=C(\CCO)SS/C(CCO)=C(\C)N(C=O)Cc1cnc(C)nc1N)N(C=O)Cc1cnc(C)nc1N		-1.1% [at 42.5 µM]
COc1cc2nc(Cl)nc(N)c2cc1OC		-0.0904% [at 42.5 µM]
CN(C)C(=O)NC1(c2ccccc2)CCN(CC[C@@]2(c3ccc(F)c(F)c3)CN(C(=O)c3ccccc3)CCO2)CC1		-10.1%
CCCCCCCCCCCC(C)=O		3.61%
CN(C)CCOC(=O)COc1ccc(Cl)cc1	inactive	
O=S(=O)(O)c1cc(I)c(O)c2ncccc12		-0.676% [at 42.5 µM]
Cc1cccc(C)n1		-0.0009%
CC1=CCC(C(C)(C)O)CC1 (stereo not given)	inactive	
NCC[C@H](O)C(=O)N[C@@H]1C[C@H](N)[C@@H](O[C@H]2O[C@H](CN)[C@@H](O)[C@H](O)[C@H]2O)[C@H](O)[C@H]1O[C@H]1O[C@H](CO)[C@@H](O)[C@H](N)[C@H]1O		0.2% [at 0.349 µM]
OC[C@@H](O)[C@H](O)[C@H](O)[C@@H](O)CO	inactive	
CCCCCCCCCCCCCCCCCCOCC(O)CO (stereo not given)		-1.34% [at 42.5 µM]
CC(C)CC(=O)O		16.1%
CCOC(=O)COC(=O)c1cc(Oc2ccc(C(F)(F)F)cc2Cl)ccc1[N+](=O)[O-]		-10.5%
CCCCCCOC(=O)CCC		6%
NC(CO)(CO)CO	inactive	
